Assay outcomes from PubChem.
KB-V1 cytotox: kills drug-selected multidrug resistant KB-V1 cells; KB-V1 MDR cells viability, CellTiter-Glo, 72 h; Potency, µM (titrated, usually from 46.1 µM), hits mostly cytotoxic; 400,000 compounds, 3.4% hits; AID 1347076; also: % is scaled to controls: 0 for no effect and ±100 for the full control effect; nearly all actives have a fitted effect of over 60% in size
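Compound-treated KB-V1 multidrug-resistant cells, 72 h, 37 degrees C; viability by CellTiter-Glo. Fitted qHTS curves give the values.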
MCF10A rerep: DNA re-replication induction in MCF 10a cells | Potency, µM (series often up to 46.1 µM), for inactives: top-dose activity, positive = re-replication, hits mostly activators | 350,000 compounds, 2.9% hits | MCF 10A DNA re-replication, Hoechst nuclear intensity, 48 h; also: % of control where 0% means no effect; nearly all actives have a fitted effect of over 50% in size
12-LOX inh: inhibitors of human 12S-lipoxygenase ALOX12 | purified 12hLO, xylenol orange hydroperoxide absorbance | 580,000 compounds, 1.1% hits | Potency, µM (highest dose often 108 µM), inactives show top-dose activity change, negative = inhibition, actives largely listed as inhibitors; also: % is scaled to controls: 0 for no effect and ±100 for the full control effect
Target sequence (P18054 whole entry, looked up): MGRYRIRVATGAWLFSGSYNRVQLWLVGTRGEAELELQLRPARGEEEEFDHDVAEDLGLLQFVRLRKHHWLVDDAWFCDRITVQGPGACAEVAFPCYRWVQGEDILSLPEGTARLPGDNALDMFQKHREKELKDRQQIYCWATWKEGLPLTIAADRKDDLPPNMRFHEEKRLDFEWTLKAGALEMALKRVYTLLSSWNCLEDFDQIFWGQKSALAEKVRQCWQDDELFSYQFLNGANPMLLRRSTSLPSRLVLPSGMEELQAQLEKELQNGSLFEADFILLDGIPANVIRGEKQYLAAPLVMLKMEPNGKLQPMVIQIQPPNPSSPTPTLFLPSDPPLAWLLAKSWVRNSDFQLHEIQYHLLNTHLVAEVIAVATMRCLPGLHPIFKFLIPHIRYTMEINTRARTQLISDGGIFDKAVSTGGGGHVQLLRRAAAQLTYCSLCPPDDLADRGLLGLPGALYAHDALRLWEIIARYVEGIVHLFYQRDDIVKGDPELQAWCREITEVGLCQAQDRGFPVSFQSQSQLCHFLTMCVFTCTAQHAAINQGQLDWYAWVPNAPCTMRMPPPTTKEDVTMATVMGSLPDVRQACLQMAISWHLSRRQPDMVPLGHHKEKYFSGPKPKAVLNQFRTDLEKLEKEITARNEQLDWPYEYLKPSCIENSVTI
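Purified human 12hLO at 150 nM in 25 mM Hepes, 0.01% Triton X-100, pH 7.0, preincubated 15 min at room temperature with compound. Reaction started with 40 uM arachidonic acid, 30 min at room temperature. Hydroperoxide measured by Fe-xylenol orange, 573/405 nm absorbance ratio.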
KB-3-1 cytotox: KB-3-1 parental cell cytotoxicity; 400,000 compounds, 1.4% hits; AID 1347075; Potency, µM (doses to about 46.1 µM), actives largely listed as cytotoxic; KB-3-1 viability, CellTiter-Glo ATP luminescence, 72 h; also: % is scaled to controls: 0 for no effect and ±100 for the full control effect; nearly all actives have a fitted effect of over 60% in size
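Parental KB-3-1 adenocarcinoma cells in phenol-red-free DMEM with 10% FBS were pin-treated with compounds at several concentrations, incubated 72 h at 37 °C, and viability read by CellTiter-Glo luminescence; concentration-effect curves were fitted after normalization.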
PINK1 modulator: PINK1 expression modulation. PINK1 immunofluorescence, high-content cytometry, 24 h. Potency, µM (doses to about 76.6 µM), for inactives: at the highest dose activation (PINK1 increase), most hits filed as activators. 410,000 compounds, 0.2% hits. AID 624263; active = well fitted activation curve with a large enough effect; inconclusive = small, poorly fitted or top-dose-only effect; cell line not stated here; also: % of control where 0% means no effect; nearly all actives have a fitted effect of over 65% in size
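Fluorescence from anti-PINK1 antibody, together with nuclear and cell stains, was scanned on a laser-scanning cytometer. Before staining, stable-line cells were incubated 24 hours with compounds at 5 concentrations; primary antibody 12 h at 10 degrees C.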
SW480 rerep: DNA re-replication induction in SW480 cells. SW480 DNA re-replication, Hoechst DNA content imaging, 48 h. Potency, µM (highest dose often 46.1 µM), for inactives: at the top dose re-replication activation, hits mostly activators. 340,000 compounds, 1.8% hits. AID 624297; also: % of control where 0% means no effect; nearly all actives have a fitted effect of over 55% in size
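DNA re-replication was detected as more nuclei of elevated Hoechst intensity after 48 hr exposure to compound (23 nL pinned per well of 250 cells).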
Active calls of the source: *; i = inactive; u = inconclusive; x = no result given; [ ] = another dose, or the depositor's remark. Compounds with a hit are over-represented: about 5.8% of the library has one in this group of screens. Unless noted, calls follow the shape of the dose curve; as a rule, active = well fitted curve in the direction sought with a large enough effect; inconclusive = small, poorly fitted or top-dose-only effect, or another doubt; inactive = no such curve, though single readings can be large; an effect the other way counts as inactive or inconclusive. Potency is read from the fitted curve at half-maximal effect.

SMILES	KB-V1 cytotox	MCF10A rerep	12-LOX inh	KB-3-1 cytotox	PINK1 modulator	SW480 rerep
O=C(CN1C(=O)/C(=C\c2ccco2)SC1=S)Nc1ccc(O)cc1C(=O)O	i	-9%	25µM*	i	-1%	-4%
Cn1ncc2c(O/N=C(\N)c3ccc(C(F)(F)F)cc3)ncnc21	u	u	8%	u	-1%	7.3µM*
O=C(C1CC1)N(CCc1ccccc1)Cc1nc2ccccc2c(=O)[nH]1	16µM*	-1%	4%	i	1%	-8%
COCCOc1ccc2c(n1)CCN(C(=O)Cc1ccc(F)cc1)C2	x	x	13%	x	x	x
COC(=O)C1CCNC1 (stereo unspecified)	x	x	-71%	x	x	x
O=C(O)CCC(=O)N1Cc2ccccc2CC2(CCCCN2Cc2ccc(O)cc2)C1 (stereo unspecified)	x	x	3%[6.33 µM]	x	x	x
CN(C)c1ccc(C=c2c3ccccc3n3c2cc(-c2ccccc2)[n+]3C)cc1	16µM*	-9%	40µM*	u	-4%	u
Cc1csc(NC(=O)c2cc3c(s2)CCCCC3)n1	u	16µM*	0%	i	8%	12%
O=C(CCc1ncc(-c2ccccc2)o1)NC1CCS(=O)(=O)C1 (stereo unspecified)	x	x	33%	x	x	x
CN1CCCCCC(O)c2cc(C(=O)NCCc3ccncc3)ccc21 (stereo unspecified)	x	x	95%	x	x	x
COc1ccc(Nc2ncnc3sc(-c4ccccc4)cc23)cc1	21µM*	u	u	u	6%[38.3 µM]	7%
COC(=O)CNC(=O)c1cn(CC(C)C)c(=O)c2cc(OC)c(OC)cc12	i	4%	-2%	i	-2%	-11%
COc1ccc(OC)c(-n2c(=O)c(C#N)cc3c(=O)n4cccc(C)c4nc32)c1	x	x	-17%	x	x	x
COc1ccc(C(=O)N(CCc2ccccc2)Cc2ccccc2)c(OC)n1	8.2µM*	u	-2%	u	6%	11%
N#C/C(=C/c1ccc(OCc2ccc3ccccc3c2)cc1)c1nc2ccccc2[nH]1	x	x	-28%	x	x	x
COc1cccc2c1C(=O)c1c(O)c3c(c(O)c1C2=O)C[C@@](O)(C(C)=O)C[C@H]3O[C@H]1C[C@H](N)[C@H](O)[C@H](C)O1	x	x	34%[57.4 µM]	x	x	x
OC1CN(Cc2ccccc2)CCN(c2nc(-c3ccccc3)no2)C1 (stereo unspecified)	x	x	-2%	x	x	x
COc1cccc(C2CC(=O)Nc3cc(C)c(C)cc32)c1 (stereo unspecified)	21µM*	x	-3%	u	14%	x
N#CC1=C(c2ccccc2)C(O)(c2ccccc2)NC1=O (stereo unspecified)	x	x	4%	x	x	x
O=[N+]([O-])c1ccc(Cl)c(CN2CCN(c3ncc(Cc4ccccc4)cn3)CC2)c1	5.2µM*	x	-19%	u	x	x
O=C1CCN(C(=O)C2CCN(S(=O)(=O)c3ccc4c(c3)CCC4)CC2)CCCCCCN1	x	x	31%	x	x	x
O=C1c2ccccc2-c2cccc(NS(=O)(=O)c3ccc(C(F)(F)F)cc3)c21	23µM*	4%	0%	u	-1%	19%
COC(=O)C1=C(C)N(Cc2ccc(F)cc2)C(=S)NC1c1ccc(Cl)cc1 (stereo unspecified)	x	x	40µM*	x	x	x
CCOc1c(OC(C)=O)ccc(/C=C/c2ccc3cccc(OC(C)=O)c3n2)c1[N+](=O)[O-]	12µM*	u	-27%	u	-4%[38.3 µM]	u
COc1ccc(C)cc1NC(=O)c1nn(-c2ccccc2)cc1OC	u	23µM*	-17%	u	u	22%
SMILES	KB-V1 cytotox	MCF10A rerep	12-LOX inh	KB-3-1 cytotox	PINK1 modulator	SW480 rerep
CCOC(=O)c1c(CSc2ccccc2)n(C)c2cc(Br)c(OC)c(O)c12	i	3%	9%	i	4%	-21%
COC(=O)[C@@]12C[C@@H](CC(=O)NCCc3ccccc3OC)C(=O)N(Cc3ccco3)C1=CCC(C)(C)C2	15µM*	x	-12%	i	x	x
Cc1cc(C)c2nc3sc(C(=O)N4CCOCC4)c(N)c3cc2c1	u	u	1%	0.26µM*	2%	u
Cc1ccc(/C=C/c2ccc(N(C)C)cc2)[n+](C)c1	i	-11%	u	2.1µM*	u	-2%
Cc1sc2ccccc2[n+]1Cc1ccccc1	i	x	x	i	x	x
COc1cc(Cn2c(-c3nonc3N)nc3ccccc32)ccc1C	5.2µM*	4µM*	82%	4.6µM*	2%	7.1µM*
Cc1ccc(OCc2cc(C(=O)N(C)Cc3ccccn3)no2)cn1	x	x	25%	x	x	x
CCCNC(=O)c1ccc2c(=O)c(O)c(-c3cccc(Br)c3)[nH]c2c1	i	-34%	-24%	12µM*	-1%	-19%[9.22 µM]
CCOC(=O)c1c(C)[nH]c(C(=O)COC(=O)c2ccncc2)c1C	7.3µM*	6%	-1%	u	1%	0%
CCC1CCC/C1=N\NC(=O)c1ccncc1 (stereo unspecified)	x	x	6%	x	x	x
Cc1cccc(C)c1Cn1c(C)c(C(=O)NCc2ccc([N+](=O)[O-])cc2)sc1=O	2.6µM*	x	11%	u	0%	x
O=C1C2C3C=CC(C3=C(c3ccccc3)c3ccccc3)C2C(=O)N1Cc1ccccc1 (stereo unspecified)	23µM*	u	388%	u	-1%	u
Cc1onc(-c2ccccc2)c1C(=O)OCCOc1ccccc1F	u	15%	-9%	i	-1%	9%
CCc1ccccc1NC(=O)N1CCC(N2CCN(Cc3ccccn3)C(=O)C2=O)CC1	x	x	1%	x	x	x
COc1ccc(NC(=O)CSc2nnc(Cc3cccn3C)n2CCc2ccccc2)cc1OC	15µM*	2%	11%	i	-1%[38.3 µM]	-6%
CCCCOc1c(CNC(C)c2ncccc2C)cccc1OC (stereo unspecified)	x	x	103%	x	x	x
